The values that follow come from the supplement of paper PMC8728848.

What all share (test): glycan array binding signal (z-score within array); higher = stronger binding
Conditions in all cases: glycan notation: IUPAC condensed, linker removed

Experiment [1] has as its target GlcNAc(a1-6)Gal(b1-4)GlcNAc. Put shortly: (§1)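 Glycan array data were curated from 3228 arrays in the Consortium for Functional Glycomics database and kept only where the protein sequence was available. Glycan names were converted to IUPAC-condensed notation, and columns mapping to the same glycan were averaged. The binding signal is a within-array Z-score, averaged across arrays of the same protein sequence at different concentrations or buffers and across linkers. Negative Z-scores can be read as non-binding.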

In experiment [2] the target is GlcNAc(b1-2)Gal(b1-3)GalNAc. Put shortly:
as §1

In experiment [3] the target is GlcNAc(b1-2)Man(a1-3)[GlcNAc(b1-4)][GlcNAc(b1-2)Man(a1-6)]Man(b1-4)GlcNAc(b1-4)[Fuc(a1-6)]GlcNAc. Summed up:
as §1

Experiment [4] deals with GlcNAc(b1-3)Gal(b1-4)GlcNAc(b1-6)[GlcNAc(b1-3)Gal(b1-3)]GalNAc. Summed up:
as §1

The target of experiment [5] is GlcNAc(b1-4)Gal(b1-4)GlcNAc. Summed up:
as §1

Experiment [6] has as its target GlcNAc(b1-4)GlcNAc(b1-4)GlcNAc(b1-4)GlcNAc(b1-4)GlcNAc. Summed up: as §1
In experiment [7] the target is GlcNAc6S(b1-3)Gal(b1-4)GlcNAc. Put shortly:
as §1

Another experiment addresses Kdn(a2-3)Gal(b1-4)Glc. Put shortly:
as §1

The target in experiment [8] is Neu5Ac(a2-3)Gal(b1-4)GlcNAc(b1-2)Man(a1-3)[GlcNAc(b1-2)Man(b1-4)GlcNAc(b1-2)Man(a1-6)]Man(b1-4)GlcNAc(b1-4)GlcNAc. Summed up: as §1
The target in experiment [9] is Neu5Ac(a2-3)Gal(b1-4)GlcNAc(b1-3)Gal(b1-4)GlcNAc(b1-3)GalNAc. Put shortly:
as §1

For experiment [10], the target named is Neu5Ac(a2-3)Gal(b1-4)GlcNAc(b1-6)GalNAc. Summed up: as §1
The target of experiment [11] is Neu5Ac(a2-3)Gal(b1-4)[Fuc(a1-3)]GlcNAc(b1-3)Gal. Put shortly:
as §1

The target of experiment [12] is Neu5Ac(a2-3)[Neu5Ac(a2-6)]GalNAc. Put shortly: as §1
For the next experiment, the target named is Neu5Ac(a2-6)Gal. Put shortly: as §1
Experiment [13] has as its target Neu5Ac(a2-6)Gal(b1-4)GlcNAc(b1-2)Man(a1-6)[GlcNAc(b1-2)Man(a1-3)]Man(b1-4)GlcNAc(b1-4)GlcNAc. Put shortly:
as §1

The target of experiment [14] is Neu5Ac(a2-6)Gal(b1-4)GlcNAc(b1-2)Man(a1-6)[Man(a1-3)]Man(b1-4)GlcNAc(b1-4)GlcNAc. Summed up: as §1
In experiment [15] the target is Neu5Ac(a2-6)Gal(b1-4)GlcNAc(b1-3)Gal(b1-4)GlcNAc(b1-3)[Neu5Ac(a2-6)Gal(b1-4)GlcNAc(b1-3)Gal(b1-4)GlcNAc(b1-6)]GalNAc. Put shortly:
as §1

Experiment [16] has as its target Neu5Ac(a2-6)Gal(b1-4)GlcNAc(b1-6)[Gal(b1-3)GlcNAc(b1-3)]Gal(b1-4)Glc. Put shortly:
as §1

Experiment [17] has as its target Neu5Ac(a2-6)Gal(b1-4)GlcNAc(b1-6)[Gal(b1-3)]GalNAc. Summed up: as §1
In experiment [18] the target is Neu5Ac(a2-6)GlcNAc(b1-4)GlcNAc. Put shortly: as §1
In experiment [19] the target is Neu5Ac(a2-8)Neu5Ac(a2-3)Gal(b1-4)Glc. Summed up:
as §1

The target in experiment [20] is Neu5Gc(a2-3)Gal(b1-3)GlcNAc. Put shortly:
as §1

Many of the other results were omitted from the sample, so the strongest signals are more common in it than they were.

B1: NK2 (Sus scrofa) (peptide)
chain: KILRGVCKKIMRTFLRRISKDILTGKK
With B1, the “glycan array binding signal (z-score)” value in experiment [1] was -1.07; in experiment [2] it was -0.471; in [3], -1.11; in experiment [4], 0.144; in [5] it was 0.592; in experiment [6], 0.06. In addition, the “glycan array binding signal (z-score)” value in experiment [7] is -0.015; with Kdn(a2-3)Gal(b1-4)Glc, 0.105; in experiment [8], -0.411; in experiment [9], 2.37; in experiment [10], 1.14; in [11], -0.39. The “glycan array binding signal (z-score)” value in experiment [12] was 0.24; in the experiment with Neu5Ac(a2-6)Gal it was -0.071; in experiment [13], 0.794; in [14], -0.656; in experiment [15] it was 0.794; in experiment [16] it was -0.41. Further, the “glycan array binding signal (z-score)” value was -1.1 in experiment [17], -0.816 in [18], -0.889 in experiment [19] and -0.108 in [20].
